Source: PubChem BioAssay (Tox21)
Records with an inconclusive call do not appear. The source made the active and inactive calls. Unless noted, the call rests on the fitted dose curve; in most records, active means well fitted curve in the direction sought with a large enough effect in the repeat runs; inconclusive means weak or mixed curves; inactive means no such curve, though single readings can be large; an effect the other way counts as inactive or inconclusive.

Assays:
[1] = qHTS assay for small molecule agonists of the p53 signaling pathway (AID 651631; calls by dose curve; further: nearly all actives have a fitted effect of over 15% in size)
In short: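 Readout was fluorescence from the LiveBLAzer FRET substrate, applied for 2 h at room temperature after 16 h compound exposure at 37 °C. Cells were the p53RE-bla HCT-116 line, with beta-lactamase driven by p53 response elements.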

[2] = qHTS assay for small molecules that induce genotoxicity in human embryonic kidney cells expressing luciferase-tagged ATAD5 (AID 651632); further: nearly all actives have a fitted effect of over 15% in size
In short: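 HEK293T cells carrying a luciferase reporter tagged to ATAD5 were exposed to compound or DMSO vehicle for 16 hr at 37C, 5% CO2. Amplite was added, and after 30 min at room temperature luciferase activity was read as a marker of ATAD5 induction.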

[3] = qHTS assay for small molecule agonists of the p53 signaling pathway - cell viability (AID 651633; calls by dose curve; further: series mostly up to about 83 µM; nearly all actives have a fitted effect of over 30% in size)
In short: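 p53RE-bla cells were treated with compound for 16 hours at 37 C. Cytotoxicity was then measured as CellTiter-Glo luminescence after 30 min at room temperature.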

[4] = qHTS assay for small molecules that induce genotoxicity in human embryonic kidney cells expressing luciferase-tagged ATAD5 - cell viability (AID 651634; calls by dose curve; further: nearly all actives have a fitted effect of over 25% in size)
In short: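 HEK293T cells expressing luciferase-tagged ATAD5 were exposed to compound or DMSO for 15.5 hr at 37C, 5% CO2. Viability was then read as live-cell protease activity by CellTiter-Fluor fluorescence after 30 min at 37C.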

[5] = qHTS assay for small molecule disruptors of the mitochondrial membrane potential - cell viability (AID 720634; calls by dose curve;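 further: human HepG2 liver cancer cells; series mostly up to about 83 µM; nearly all actives have a fitted effect of over 20% in size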)
In short: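 HepG2 cells seeded overnight at 37 C, then exposed to compound or DMSO for 1 hr at 37 C, 5% CO2. m-MPI dye added, then CellTiter-Glo for 30 min at room temperature; viability read as ATP luminescence.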

[6] = qHTS assay for small molecule disruptors of the mitochondrial membrane potential (AID 720635)
In short: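 HepG2 cells exposed to compound 1 hr at 37C, then Mito-MPS dye 30 min. Ratio read of aggregate (540/590 nm) versus monomer (490/535 nm) fluorescence.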

[7] = qHTS assay to test for compound auto fluorescence at 590 nm (red) in HepG2 cells (AID 720674)
In short: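 Fluorescence at 590 nm emission following 540 nm excitation was recorded from HepG2 wells one hour after compound transfer, with DMSO-only wells as vehicle and Rose Bengal sodium equivalency as the scale.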

[8] = qHTS assay to test for compound auto fluorescence at 535 nm (green) in HepG2 cells (AID 720675)
[9] = qHTS assay to test for compound auto fluorescence at 460 nm (blue) in HEK293 cells (AID 720678)
In short: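 After cell attachment (4-5 hr, 37C), compounds were pinned onto HEK293 monolayers in 10% dialyzed FBS medium. The blue channel (405/460 nm) was read following overnight culture. Equivalency was calculated against triamterene.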

[10] = qHTS assay to test for compound auto fluorescence at 590 nm (red) in HEK293 cells (AID 720679)
In short: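 Plates of HEK293 cells (10% dialyzed FBS) are treated with 23 nL compound or DMSO vehicle after a 4-5 hr attachment period, incubated overnight at 37C, and read for red fluorescence at 540/590nm.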
On the % scale 0 is the no-effect control and ±100 the full control effect.

CC(C)(C)c1ccc(C=O)cc1
inactive: outcome [1] | outcome [2] | outcome [3] | Potency [4] | outcome [5] | Potency [6] | outcome [7] | outcome [8] | outcome [9] | outcome [10]

CN[C@@H]1[C@H](O)[C@H](NC)[C@H]2O[C@@]3(O)C(=O)C[C@@H](C)O[C@H]3O[C@@H]2[C@H]1O
inactive: outcome [1] | outcome [2] | outcome [3] | Potency [4] | outcome [5] | Potency [6] | fluorescence, relative to Rose Bengal [7] -0.0467% [at 18.6 µM] | fluorescence, % of fluorescein control [8] -0.162% [at 18.6 µM] | fluorescence, % of triamterene [9] -0.0174% [at 18.6 µM] | fluorescence, % of fluorescent control [10] 0.0398% [at 18.6 µM]

CC(=O)OC(C)(C)Cc1ccccc1
inactive: outcome [1] | outcome [2] | outcome [3] | Potency [4] | outcome [5] | Potency [6] | outcome [7] | outcome [8] | outcome [9] | outcome [10]

O=c1[nH]c(=O)c2ccccc2o1
inactive: outcome [1] | outcome [2] | outcome [3] | Potency [4] | outcome [5] | outcome [7] | outcome [8] | outcome [9] | outcome [10]

O=C(Oc1ccccc1C(=O)O)c1ccccc1O
inactive: outcome [1] | outcome [2] | outcome [3] | Potency [4] | outcome [5] | Potency [6] | outcome [7] | outcome [8] | outcome [9] | outcome [10]

C=C[C@@H](C)CCC=C(C)C
inactive: outcome [1] | outcome [2] | outcome [3] | Potency [4] | outcome [5] | Potency [6] | outcome [7] | outcome [8] | outcome [9] | outcome [10]

O=C(O)CCNC(=O)c1ccccc1
inactive: outcome [1] | outcome [2] | outcome [3] | Potency [4] | outcome [5] | Potency [6] | outcome [8] | outcome [9] | outcome [10]

Nc1ccc(S(=O)(=O)NC(=O)c2ccccc2)cc1
inactive: outcome [1] | outcome [2] | outcome [3] | Potency [4] | outcome [5] | Potency [6] | fluorescence, relative to Rose Bengal [7] 0.536% [at 18.6 µM] | fluorescence, % of fluorescein control [8] -0.394% [at 18.6 µM] | fluorescence, % of triamterene [9] -0.236% [at 18.6 µM] | fluorescence, % of fluorescent control [10] -0.801% [at 18.6 µM]

CCCCCC1CCCC(=O)O1 (configuration not stated)
inactive: outcome [1] | outcome [2] | outcome [3] | Potency [4] | outcome [5] | Potency [6] | outcome [7] | outcome [8] | outcome [9] | outcome [10]

CC(=O)OCCCc1ccccc1
inactive: outcome [1] | outcome [2] | outcome [3] | Potency [4] | outcome [5] | Potency [6] | outcome [8] | outcome [9] | outcome [10]

CCCCCCCC/C=C\CCCCCCCC(=O)OC[C@@H](O)[C@H]1OC[C@H](O)[C@H]1O
inactive: outcome [1] | outcome [2] | outcome [3] | Potency [4] | outcome [5] | Potency [6] | outcome [7] | outcome [8] | outcome [9] | outcome [10]

CC(=O)OC(C(=O)c1ccccc1)c1ccccc1 (configuration not stated)
inactive: outcome [1] | outcome [2] | outcome [3] | Potency [4] | outcome [5] | outcome [7] | outcome [8] | outcome [9] | outcome [10]

CNCc1ccccc1
inactive: outcome [1] | outcome [2] | outcome [3] | Potency [4] | outcome [5] | Potency [6] | outcome [7] | outcome [8] | outcome [9] | outcome [10]

Cc1ccccc1OCC1CO1 (configuration not stated)
inactive: outcome [1] | outcome [2] | outcome [3] | Potency [4] | outcome [5] | outcome [7] | outcome [8] | outcome [9] | outcome [10]

Cc1cc(C)cc([N+](=O)[O-])c1
inactive: outcome [1] | outcome [2] | outcome [3] | Potency [4] | outcome [5] | Potency [6] | outcome [7] | outcome [8] | outcome [9] | outcome [10]

NC(=O)C1(N2CCCCC2)CCN(CCCC(=O)c2ccc(F)cc2)CC1
inactive: outcome [1] | outcome [2] | outcome [3] | Potency [4] | outcome [5] | Potency [6] | outcome [7] | outcome [8] | outcome [9] | outcome [10]

FC(F)(F)/C(=N\OCC1OCCO1)c1ccc(Cl)cc1
inactive: outcome [1] | outcome [2] | outcome [3] | Potency [4] | outcome [5] | Potency [6] | outcome [7] | outcome [8] | outcome [9] | outcome [10]

NS(=O)(=O)c1ccccc1OC(F)(F)F
inactive: outcome [1] | outcome [2] | outcome [3] | Potency [4] | outcome [5] | outcome [7] | outcome [8] | outcome [9] | outcome [10]

CC(C)COC(=O)CC(C(=O)OCC(C)C)S(=O)(=O)O (configuration not stated)
inactive: outcome [1] | outcome [2] | outcome [3] | Potency [4] | outcome [5] | outcome [7] | outcome [8] | outcome [9] | outcome [10]

C[C@H]1O[C@H](O[C@H]2[C@H](O)[C@@H](O)[C@@H](O[C@H]3[C@H](O)[C@@H](O)[C@H](O)O[C@@H]3CO)O[C@@H]2CO)[C@H](O)[C@@H](O)[C@@H]1N[C@H]1C=C(CO)[C@@H](O)[C@H](O)[C@H]1O
inactive: outcome [1] | outcome [2] | outcome [3] | Potency [4] | outcome [5] | Potency [6] | outcome [7] | outcome [8] | outcome [9] | outcome [10]

NC(=O)NC(=O)Cc1ccccc1
inactive: outcome [1] | outcome [2] | outcome [3] | Potency [4] | outcome [5] | Potency [6] | outcome [7] | outcome [8] | outcome [9] | outcome [10]

C=CCOCC(CO)(COCC=C)COCC=C
inactive: outcome [1] | outcome [2] | outcome [3] | Potency [4] | outcome [5] | Potency [6] | outcome [7] | outcome [8] | outcome [9] | outcome [10]

Cc1ccccc1C(=O)N1CC/C(=N\OS(=O)(=O)O)c2ccc(Cl)cc21
inactive: outcome [1] | outcome [2] | outcome [3] | Potency [4] | outcome [5] | Potency [6] | outcome [8] | outcome [9] | outcome [10]
